The values that follow come from PubChem BioAssay (EPA / NIEHS).

Active and inactive are the calls of the source. How the source made its calls: active means hit-call score of the fitted dose curve at least 0.9, where 1 is the maximum; inactive means score below 0.9.

Sequence of Hepatocyte nuclear factor 3-beta (Homo sapiens) (Q9Y261 whole entry, looked up): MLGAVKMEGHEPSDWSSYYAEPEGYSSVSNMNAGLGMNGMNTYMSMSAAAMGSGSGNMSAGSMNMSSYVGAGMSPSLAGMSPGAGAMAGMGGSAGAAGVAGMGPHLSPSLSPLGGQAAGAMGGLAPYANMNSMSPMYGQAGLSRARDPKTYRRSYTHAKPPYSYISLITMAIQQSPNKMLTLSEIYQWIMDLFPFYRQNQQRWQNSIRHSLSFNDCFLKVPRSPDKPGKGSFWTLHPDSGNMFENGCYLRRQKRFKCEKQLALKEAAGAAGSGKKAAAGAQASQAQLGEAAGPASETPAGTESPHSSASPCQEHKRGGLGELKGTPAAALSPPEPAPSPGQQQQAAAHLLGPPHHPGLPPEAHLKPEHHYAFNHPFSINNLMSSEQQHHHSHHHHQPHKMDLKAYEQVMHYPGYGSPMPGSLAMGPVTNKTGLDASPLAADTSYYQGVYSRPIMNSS

The assay deals with Hepatocyte nuclear factor 3-beta (Homo sapiens) (UniProt Q9Y261). In words: ATG_FoxA2_CIS: Attagene CIS-FACTORIAL HepG2 Assay for human Forkhead box A2 (FOXA2) (AID 2282942). As to conditions: HepG2 cis-reporter transcription factor activity, 24 h; actives raise or lower the signal. Here is the method:
ATG_CIS is a cell-based, multiplexed-readout assay that uses HepG2, a human liver cell line, with measurements taken at 24 hours after chemical dosing in a 24-well plate.ATG_FoxA2_CIS is one of 52 assay component(s) measured or calculated from the ATG_CIS assay. It is designed to make measurements of mRNA induction, a form of inducible reporter, as detected with fluorescence intensity signals by Reverse transcription polymerase chain reaction (RT-PCR) and Capillary electrophoresis technology.Data from the assay component ATG_FoxA2_CIS was analyzed into 1 assay endpoint. This assay endpoint, ATG_FoxA2_CIS, was analyzed with bidirectional fitting relative to DMSO as the negative control and baseline of activity. Using a type of inducible reporter, measures of mRNA for gain or loss-of-signal activity can be used to understand the reporter gene at the transcription factor-level as they relate to the gene FOXA2. Furthermore, this assay endpoint can be referred to as a primary readout, because this assay has produced multiple assay endpoints where this one serves a reporter gene function. To generalize the intended target to other relatable targets, this assay endpoint is annotated to the dna binding intended target family, where the subfamily is forkhead box protein.
Human liver HepG2 cells are transiently transfected with multiple reporter transcription units (MRTUs) in 6-well plates using FuGene 6 reagent (Roche; 3 ml FuGene/1 mg DNA). The MRTU constructs are regulated by a cis-regulating element (promoter). […] A major difference between the CIS and TRANS system is that in CIS activities of endogenous TFs are measured, whereas the TRANS assay evaluates changes in activities of exogenous, chimeric NR-Gal4 proteins. […] At the end of 24 hour incubation, total RNA was isolated using TriZol reagent (Invitrogen). The isolated RNA is then reverse-transcribed using oligo(dT) primer and Mo-MLV reverse transcriptase (Invitrogen) with DNAse I (Ambion) treatment for 30 min. The one-tenth of the produced cDNA was amplified by PCR using Taq DNA polymerase (Invitrogen) and two reporter sequence-specific primers. The PCR products were fluorescently labeled by primer extension with 6-arboxyfluorescein (6-FAM) 5'-labeled reporter sequence-specific primer (2 min at 95 C, 20 s at 68 C and 10 min at 72 C) and these products were digested with 5U of HpaI (New England Biolabs) for 2h at 37 C. The fragments were purified using Qiaquick PCR columns (Qiagen), analyzed on an ABI 3130xL genetic analyzer (Applied Biosystems) with peak positions identified by using a set of X-rhodamine (ROX)-labeled MapMarker1000 molecular weight standards (BioVentures). The raw capillary electrophoresis data was processed using Attagraph software (Attagene).
Take `CCCOCCC`: the compound was called inactive.

With `OCCc1ccccn1`, the result was inactive.

As to `C/C=C(\C)C(=O)OCC/C=C\CC`, the outcome was inactive.

Regarding `CC1=C(CC=O)C(C)(C)CCC1`, the compound was classed as inactive.

Turning to `C=CCOCC(CC)(CO)COCC=C`, the compound was called inactive.

Consider `C=C1CC[C@H]2C[C@@H]1C2(C)C`, for which the result was inactive.

As for `Cc1ccnc(N)c1`, the result was inactive.

On to `c1cc(N(CC2CO2)CC2CO2)ccc1Cc1ccc(N(CC2CO2)CC2CO2)cc1` (stereo not given), for which the call was inactive.

Turning to `CN(C)CCCN1c2ccccc2CCc2ccc(Cl)cc21`, the compound was classed as inactive.

With `OCCOCCOCCOCCOCCO`, the outcome was inactive.

`CC1=C(CC(=O)O)c2cc(F)ccc2/C1=C\c1ccc(S(C)=O)cc1` (stereo not given): the outcome was inactive.

For the compound `COCCCN`, the outcome was inactive.

`COC(=O)[C@]1(C)CCC[C@@]2(C)[C@H]1CC=C1C=C(C(C)C)CC[C@@H]12`: the result was inactive.

Regarding `c1ccc(CNc2ncnc3nc[nH]c23)cc1`, the call was inactive.

As for `NCc1ccccc1`, the outcome was inactive.

Regarding `CCCCCCCCCCCCCC`, the result was inactive.

Regarding `Oc1ccc(Cl)cc1C1CCCC1`, the outcome was inactive.

In the case of `COC(OC)C(C)c1ccccc1` (stereo not given), the outcome was inactive.

Take `O=[N+]([O-])c1ccccc1C(F)(F)F`: the call was inactive.

`CCCCCC1CCCC(=O)O1` (stereo not given): the call was inactive.

Consider `CCCCCCCCCCCCCCCCCC[N+](C)(C)C`, for which the AC50 is 45.4 µM (active).

With `NC(=O)c1ccc([N+](=O)[O-])cc1Cl`, the compound was classed as inactive.

As for `CC/C=C\CC/C=C/C(OCC)OCC`, the call was inactive.

With `Sc1nc2ccccc2s1`, the result was inactive.

`CCCc1c(OCCCCc2nn[nH]n2)ccc(C(C)=O)c1O`: the compound was called inactive.

Regarding `CCCCOC(=O)COc1ccc(Cl)cc1Cl`, the call was inactive.

Consider `CCC(C)C1N=C(C)C(C)S1` (stereo not given), for which the call was inactive.

As to `CCCCNC(N)=O`, the compound was called inactive.

As to `O=C1CCCCCCCCCCCCCC1`, the result was inactive.

Consider `C[C@H]1C[C@H]2[C@@H]3CCC4=CC(=O)C=C[C@]4(C)[C@@]3(F)[C@@H](O)C[C@]2(C)[C@@]1(O)C(=O)CO`, for which the result was inactive.

In the case of `CCCCn1cc[n+](C)c1`, the result was inactive.

On to `CCOc1ccc2c(c1)C(C)CC(C)(C)N2` (stereo not given), for which the compound was called inactive.

As for `CC1=NN(c2cc(Cl)c(S(=O)(=O)O)cc2Cl)C(=O)C1N=Nc1ccc(S(=O)(=O)O)cc1` (stereo not given), the compound was called inactive.

For `O=C(O)/C=C\C(=O)O`, the result was inactive.

On to `O=C(Oc1ccccc1)c1ccccc1`, for which the result was inactive.

`CCCC(=O)OC/C=C(\C)CCC=C(C)C`: the compound was classed as inactive.

For the compound `O=C(O)/C=C/C(=O)O`, the compound was called inactive.

For `CNC(=C[N+](=O)[O-])NCCSCc1csc(CN(C)C)n1`, the result was inactive.

As for `CCCCCC[C@@H](O)C/C=C\CCCCCCCC(=O)O`, the AC50 was 172 µM (active).

As for `CC/C=C/CCO`, the call was inactive.

The term AC50 denotes the concentration giving half of the maximal activity seen.
